Test results as given in paper PMC4336329 (PLoS ONE, 2015).
Hit rate of the full screen: of about 310,000 compounds, about 2,200 (0.71%) showed an effect of 50% or more. The effect is printed as a negative number. This excerpt belongs to a sample that is enriched for strong results.

Each compound was assayed against human ether-à-go-go-related gene (hERG) potassium channel (human, UniProt Q12809) (assay: primary screen, population patch clamp on CHO cells stably expressing hERG; higher = less effect of the substance).
human ether-à-go-go-related gene (hERG) potassium channel, sequence (Q12809 whole entry, looked up): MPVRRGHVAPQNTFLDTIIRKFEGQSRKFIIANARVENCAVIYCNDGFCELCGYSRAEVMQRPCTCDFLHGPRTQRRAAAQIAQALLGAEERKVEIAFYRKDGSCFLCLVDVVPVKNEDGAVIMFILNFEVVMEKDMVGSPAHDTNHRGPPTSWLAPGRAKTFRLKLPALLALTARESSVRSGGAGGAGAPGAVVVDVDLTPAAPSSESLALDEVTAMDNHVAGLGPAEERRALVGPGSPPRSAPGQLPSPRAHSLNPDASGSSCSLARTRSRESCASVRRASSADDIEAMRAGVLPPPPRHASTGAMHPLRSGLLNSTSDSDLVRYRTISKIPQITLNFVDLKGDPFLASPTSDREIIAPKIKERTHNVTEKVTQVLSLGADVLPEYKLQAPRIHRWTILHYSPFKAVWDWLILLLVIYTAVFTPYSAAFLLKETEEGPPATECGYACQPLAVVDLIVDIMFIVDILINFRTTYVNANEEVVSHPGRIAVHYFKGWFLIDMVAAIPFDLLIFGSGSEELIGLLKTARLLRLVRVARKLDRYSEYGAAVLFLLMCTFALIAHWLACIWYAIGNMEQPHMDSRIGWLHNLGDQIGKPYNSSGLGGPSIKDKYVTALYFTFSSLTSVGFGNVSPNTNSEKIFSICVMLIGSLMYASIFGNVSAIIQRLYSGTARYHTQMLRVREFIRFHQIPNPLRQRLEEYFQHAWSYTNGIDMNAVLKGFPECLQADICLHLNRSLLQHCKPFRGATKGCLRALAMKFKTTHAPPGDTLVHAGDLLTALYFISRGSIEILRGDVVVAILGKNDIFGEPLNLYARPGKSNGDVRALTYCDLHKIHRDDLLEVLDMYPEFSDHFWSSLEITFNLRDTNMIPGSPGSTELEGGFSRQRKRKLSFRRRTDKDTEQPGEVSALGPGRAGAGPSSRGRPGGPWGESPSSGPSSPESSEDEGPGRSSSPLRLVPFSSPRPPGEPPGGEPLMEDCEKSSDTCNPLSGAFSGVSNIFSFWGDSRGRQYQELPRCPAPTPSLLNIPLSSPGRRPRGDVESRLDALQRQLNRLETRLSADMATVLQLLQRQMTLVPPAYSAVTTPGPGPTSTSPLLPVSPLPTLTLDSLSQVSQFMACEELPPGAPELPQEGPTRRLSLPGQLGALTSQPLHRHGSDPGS

Row | SMILES | hERG current change (%, negative = inhibition) at 1uM
1 | CN1CCN(CCCCOc2ccccc2-c2ccccc2)CC1.O=C(O)C(=O)O | 16.8%
2 | CCOC(=O)c1oc2ccccc2c1NC(=O)COc1ccc(F)cc1 | 12.4%
3 | Cn1cccc1C(=O)NC1CCCCC1 | 5.24%
4 | COc1ccc(N(C(=O)c2ccc(Cl)cc2)C2=CC3CCC(C2)N3C)cc1.Cl (stereo not shown) | -76.1%
5 | O=C(Nc1ccnn1C1CCN(Cc2ccccn2)CC1)c1cccc(F)c1 | 6.56%
6 | COc1ccc(N(CC(=O)NCc2ccc(Cl)cc2)S(=O)(=O)c2c(C)n[nH]c2C)cc1 | 1.42%
7 | CC(C)(C)N(CC#CCC(O)(c1ccccc1)C1CCCC1)CCO (stereo not shown) | 15.6%
8 | C/C(=N\NC(=O)c1ccc(Cl)cc1)c1ccccn1 | 8.17%
9 | COc1cc2c(cc1OC)C(=O)Cc1ccc3c(c1CN(C)CC2)OCO3 | -39.4%
10 | O=C(OCC(=O)N1CCCCC1)c1cccc(NS(=O)(=O)c2ccccc2)c1 | 12.4%
11 | Cc1ccc(NC(=O)C2C(c3ccccc3)C2(Cl)Cl)c(C)c1 (stereo not shown) | 2.95%
12 | O=C(c1cc2ccccc2oc1=O)N1CCN(C(=O)C2CCCO2)CC1 (stereo not shown) | 4.25%
13 | COc1ccc(/C=C/CN2CCN(CC(C)C)C(CCO)C2)cc1 (stereo not shown) | -0.433%
14 | CN(CCc1ccccn1)Cc1ccc(Cl)cc1Cl | -54.1%
15 | CCOc1ccccc1-n1c(SCC(=O)NC(C)CC)nnc1-c1ccoc1C (stereo not shown) | -2.44%
16 | CCOc1cc(C(=O)NC(C)c2ccncc2)cc(OCC)c1OCC (stereo not shown) | -1.97%
17 | CC1Cn2c(nnc2C23CC4CC(CC(C4)C2)C3)S1 (stereo not shown) | 7.65%
18 | Cc1cccc(CCNCc2cc3ccc(C)cc3[nH]c2=O)c1 | -54.6%
19 | O=S(=O)(c1ccc2nc(-c3ccccc3)[nH]c2c1)N1CCN(c2ccc(Cl)cc2)CC1 | 5.61%
20 | CN(C)CCN1C(=O)c2oc3ccccc3c(=O)c2C1c1ccc(F)cc1 (stereo not shown) | -2.93%
21 | COc1ccc(C(=O)C2CCCN(Cc3cccn3-c3nccs3)C2)cc1F (stereo not shown) | -91.4%
22 | COc1ccc(SC[C@H](Cc2ccccc2)N2CCN(CCc3ccccc3)CCC2=O)cc1 | -43.2%
23 | CC(C)c1csc(CN2CCC(N3CCC(C(=O)NCC4CCCO4)CC3)CC2)n1 (stereo not shown) | 9.96%
24 | CCCCn1c(NC(=O)c2ccco2)c(C(=O)OCC)c2nc3ccccc3nc21 | -22%
25 | CCN(c1ccccc1)S(=O)(=O)c1ccc2ccccc2c1 | 14.6%
